Shiga toxin inh – Shiga toxin inhibition; 290,000 compounds, 9.2% hits; AID 2315; inhibition, % at 38.7 µM; Vero cells, Shiga toxin protein synthesis inhibition reporter; in the data active means inhibition mostly above about 28%, no sharp cut-off; inactive means mostly below about 43%; further: 0% is about no effect
LmPK inh – blocks Leishmania mexicana pyruvate kinase activity. Q27686. purified LmPK, Kinase-Glo ATP luminescence, 1 h. Potency, µM (top dose mostly 57.5 µM), without a hit: at the top dose activity change, negative = inhibition, usual class: inhibitors. 290,000 compounds, 0.37% hits; further: potency means the concentration at half of the fitted maximal effect; on the % scale 0 is the no-effect control and ±100 the full control effect
Target sequence (Q27686 whole entry, looked up): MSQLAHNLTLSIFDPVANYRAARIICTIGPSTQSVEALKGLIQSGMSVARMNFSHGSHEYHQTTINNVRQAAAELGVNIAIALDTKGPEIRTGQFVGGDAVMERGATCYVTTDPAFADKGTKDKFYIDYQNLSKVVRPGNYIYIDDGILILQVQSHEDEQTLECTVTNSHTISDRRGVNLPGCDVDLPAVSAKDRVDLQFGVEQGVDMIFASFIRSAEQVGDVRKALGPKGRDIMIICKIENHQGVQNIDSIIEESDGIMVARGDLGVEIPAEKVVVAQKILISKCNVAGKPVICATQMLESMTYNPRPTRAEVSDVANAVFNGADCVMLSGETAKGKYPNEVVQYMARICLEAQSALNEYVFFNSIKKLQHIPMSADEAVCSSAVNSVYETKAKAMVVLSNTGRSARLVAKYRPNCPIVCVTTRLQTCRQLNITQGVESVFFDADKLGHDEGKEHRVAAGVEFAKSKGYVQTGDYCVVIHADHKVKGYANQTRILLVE
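0.1 nM LmPK, 0.5 mM PEP, 0.1 mM ADP; 50 mM imidazole pH 7.2, 7 mM MgCl2, 50 mM KCl; 1 h RT. Kinase-Glo luminescence readout, normalized to no-enzyme (full inhibition) and uninhibited wells.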
Pf growth 48h – inhibits P. falciparum growth in the first generation, 48 h. P. falciparum luciferase growth in erythrocytes, 48 h. Potency, µM (top dose mostly 28.7 µM), inactives show at the highest dose activity change, negative = inhibition, usual class: inhibitors. 310,000 compounds, 5.9% hits; further: potency means the concentration at half of the fitted maximal effect; on the % scale 0 is the no-effect control and ±100 the full control effect
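Read-out is firefly luciferase luminescence from an integrated reporter in P. falciparum, so falling signal marks reduced parasite growth. Infected erythrocytes were at 2% hematocrit and 0.1% parasitemia (final) in Albumax-supplemented RPMI 1640.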
Pf growth 96h – P. falciparum growth inhibition at 96 hour, primary screen for plastid delayed-death inhibitors. P. falciparum luciferase reporter growth, 96 h. Potency, µM (top dose mostly 28.7 µM), without a hit: at the highest dose activity change, negative = inhibition, most hits filed as inhibitors. 320,000 compounds, 6.9% hits; further: potency means the concentration at half of the fitted maximal effect; on the % scale 0 is the no-effect control and ±100 the full control effect
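Cell-based qHTS: luciferase-tagged P. falciparum in erythrocytes (2% hematocrit, 0.05% parasitemia final) incubated with compounds for 96 hours, 37 C, 5% CO2; luciferase detection reagent then added and luminescence measured.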
CHX counter – affects cycloheximide protein synthesis inhibition readout, counter-screen. cell reporter, cycloheximide protein synthesis inhibition counterscreen. max response, %. 300,000 compounds, 12% hits. AID 2314; in the data active means max response mostly above about 13%, no sharp cut-off; inactive means mostly below about 14%; further: read at 38.3 µM for the half of the compounds with a filed dose; 0% is about no effect
Numbers without * were called inactive; ? = inconclusive; / = no result shown. Most compounds without a hit are left out; they make up all but 22% or so of the library. Unless noted, the call rests on the fitted dose curve; in most records, active means well fitted inhibition curve with a large enough effect; inconclusive means small, poorly fitted or top-dose-only effect, or another doubt; inactive means no such curve, though single readings can be large or run the other way.

SMILES	Shiga toxin inh	LmPK inh	Pf growth 48h	Pf growth 96h	CHX counter
COc1ccc(C(=O)C2CCCN(Cc3ccc4nonc4c3)C2)c(OC)c1 (centres undefined)	-1.4	1.2%	22.2%	?	0.4
CCCOc1ccc(C(=O)Nc2ccc(N3CCN(C(C)=O)CC3)cc2)cc1	52.2	2.2%	?	-16.7%	4.4
C/C(=N/NC(N)=S)c1ccc(Br)s1	14.6	1.8%	14.7µM*	-3.0%	-2.7
CCC(C(=O)O)n1cnc2scc(-c3ccc(C)c(C)c3)c2c1=O (centres undefined)	35.5	0.9%	?	?	-3.7
CN1C(=O)N(C)C(=O)C2(Cc3cc(N)ccc3N3CCN(c4ccccc4F)CC32)C1=O (centres undefined)	-6.4	2.8%	/	/	-0.6
O=C(CC1NCCc2ccccc21)Nc1ccccc1 (centres undefined)	35.1*	-5.1%	44.9%	29.6%	23.9*
COc1ccc(C(=O)N/N=C/c2c[nH]c3ccccc23)cc1	69.3*	1.7%	27.2%	-15.8%	31.1*
COc1ccc(OC)c2sc(N(CCCN(C)C)C(=O)CCS(=O)(=O)c3ccccc3)nc12	/	/	?	20.3%	/
O=C(CN(c1ccccc1)S(=O)(=O)c1ccccc1[N+](=O)[O-])NN=C1CCCCCCC1	21.1	5.6%	?	-18.9%	-2.2
CN1CCN(c2ccc(C(F)(F)F)cc2NC(=O)Nc2ccccc2)CC1	-7.6	0.8%	/	1.47µM*	4.5
CC(=O)Nc1ccc(C(=O)CN2CCN(c3ccccc3)CC2)cc1	-7.8	0.8%	-37.6%	-10.9%	3.4
Nc1[nH]nc2nc(NCc3ccccc3)c3c(c12)CCN(Cc1ccccc1)C3	-21.1	-1.2%	-27.9%	?	7.6
Fc1c(F)c(F)c(N=Cc2ccc3ncccc3c2)c(F)c1F	12.3	1.7%	1.2%	23.6%	1.3
COCCN(Cc1nc(C2(c3ccc(C)cc3)CCCC2)no1)C(C)C	-3.5	-2.2%	?	13.1µM*	-1.9
CCCCCCC(O)(c1ccc(OC)cc1)C(CN1CCOCC1)c1ccccc1 (centres undefined)	21.2	-1.3%	1.85µM*	10.4µM*	7.9
N=c1c2c(n(Cc3ccc(Br)cc3)c3c1CCC3)CCCC2	-1.2	-0.2%	0.0928µM*	0.0329µM*	-5.5
Cc1nn(C)c(C(=O)Nc2ccc3c(c2)OCO3)c1[N+](=O)[O-]	36.4	-9.7%	-7.4%	?	21.0*
CCCNC(=O)c1ccccc1NC(=O)C1=CSCCO1	-1.7	-1.9%	5.1%	14.7µM*	3.7
Cc1ccc2nc(/C(C#N)=C\c3ccc(N4CCCCC4)c([N+](=O)[O-])c3)[nH]c2c1	24.9	8.3%	?	?	20.3
Cc1cc(NC(=O)CCC2CCCC2)no1	35.9	0.3%	48.4%	0.5%	27.6*
Cc1sc(N)nc1-c1ccccc1	-0.8	-4.8%	29.1%	?	9.8
Cc1cc(C)c2c3c(sc2n1)C(=O)N(Cc1ccccc1)CC(=O)N3	-14.7	7.8%	/	?	-2.0
CCC(C)Sc1nc2c(c(=O)[nH]c(=O)n2C)n1Cc1ccc(Cl)cc1 (centres undefined)	-20.1	2.3%	10.4µM*	/	-2.0
O=C(NC(=S)NNC(=O)c1ccccc1O)c1ccco1	-4.2	-5.7%	?	?	21.4*
O=C(Cc1cccc2ccccc12)N/N=C/c1ccc2cccc(O)c2n1	17.6	6.7%	64.2%	-13.1%	16.4
SMILES	Shiga toxin inh	LmPK inh	Pf growth 48h	Pf growth 96h	CHX counter
C[n+]1ccccc1/C=C/c1ccccc1Cl	-2.0	0.8%	1.47µM*	?	2.1
Cc1nc2ccc(S(=O)(=O)NCC(=O)Nc3cccc(F)c3)cc2s1	-14.8	1.8%	16.3%	7.8%	-2.7
N#C/C(=C\c1ccc(N2CCOCC2)o1)c1nc2ccccc2[nH]1	121.3*	-16.7%	62.4%	55.9%	48.6*
COc1ccc2[nH]c(=O)c(CN(Cc3ccc4c(c3)OCO4)C(C)=O)cc2c1	-2.5	-1.2%	6.3%	?	0.6
Nc1ccc(Br)c2c1C(=O)c1ccccc1C2=O	20.3	-3.7%	?	51.8%	28.4*
CC(NC(N)=O)C(=O)Nc1ccc(Cl)c(S(=O)(=O)Nc2ccc(Br)cc2)c1 (centres undefined)	-12.0	-3.6%	5.9%	-2.6%	-3.9
O=C(Cn1ncc2c3ccccc3n(Cc3ccc(Cl)cc3)c2c1=O)NCCCN1CCCC1=O	2.2	6.0%	-21.0%	13.1µM*	7.8
Cc1cc2nc(C3CCN(CC4COc5ccccc5O4)CC3)[nH]c2cc1C (centres undefined)	12.3	0.2%	13.1µM*	6.4%	-0.9
Cc1sc2nc(N3CCOCC3)[nH]c(=O)c2c1-c1ccccc1	-5.4	2.4%	-0.8%	-27.0%	-4.3
CC1(C)CC(NC(=O)c2cc(Cl)ccc2Cl)CC(C)(C)N1	-4.4	-1.4%	1.5%	-22.1%	-1.1
CC(C)Cc1nnc(NC(=O)CCC(=O)N2CCN(Cc3ccc(Cl)cc3)CC2)s1	-6.9	12.3%	?	12.1%	-5.4
COc1ccc(CNC(=O)CN(Cc2ccc(C)cc2)C(=O)c2csnn2)cc1	15.6	-8.0%	-0.7%	-17.8%	-7.1
CC1CN(c2c(F)c(N)c3c(=O)c(C(=O)O)cn(C4CC4)c3c2F)CC(C)N1 (centres undefined)	-2.2	/	7.57µM*	4.78µM*	-4.5
CC(C)CNC(=O)c1ccccc1N(Cc1ccccc1)S(C)(=O)=O	-4.2	-1.2%	4.2%	25.1%	-1.0
Cc1ccc(C(=O)Nc2cc(S(=O)(=O)N3CCOCC3)ccc2N2CCCC2)cc1	/	/	?	-21.7%	/
CC(C)Nc1nc(NC(N)=S)nc(NC(C)(C)C)n1	-11.7	1.5%	-9.0%	-20.7%	-3.8
CC(=O)c1ccc(NC(=O)Nc2ccncc2)cc1	57.1*	6.3%	?	5.4%	28.1*
O=C(CSc1nc2ccccc2c(=O)n1CCCN1CCOCC1)NC12CC3CC(CC(C3)C1)C2	-16.1	1.9%	10.4µM*	?	-5.5
CCN(C(=O)COC(=O)c1ccccc1NCCO)c1cccc2ccccc12	/	/	?	10.4µM*	/
COc1ccc(/C=C/C(=O)c2ccc(O)cc2)cc1CN1CCOCC1	-9.0	-2.2%	?	-17.6%	4.4
COc1ccc(-c2nc(CN3CCCCC3c3nccn3C)c(C)o2)c(C)c1C (centres undefined)	1.3	6.1%	?	?	-2.9
COc1cccc(/C=N/N2CCN(C)CC2)c1	19.0	-12.4%	-9.2%	17.4%	29.1*
CN(C)c1ccc(/C=N/NC(=O)CN(c2cccc(Cl)c2)S(C)(=O)=O)cc1Br	-16.7	4.8%	13.1µM*	/	-1.0
O=C(NCCCn1ccnc1)c1ccccc1Cl	-5.6	3.8%	-4.6%	34.6%	-4.6
C=CCc1c(C)nc(-c2ccccc2)nc1N/N=C/c1ccncc1	30.1	6.1%	?	?	23.1*
COc1ccc2c(c1)c(/C=N/Nc1ccc(C(=O)O)cc1)c(C)n2C	70.2*	-2.6%	21.6%	-19.7%	43.5*
CCCNC(=O)c1ccc2c(=O)c(O)c(-c3ccc(C)cc3)[nH]c2c1	-15.5	-0.3%	?	?	-8.3
Cc1cc(C)nc(/N=C(/NC(=O)Nc2cccc(Cl)c2)Nc2ccccc2)n1	-1.9	-2.6%	19.5%	?	1.4
COc1ccccc1-c1csc(NC(=O)c2ccc(N3C(=O)CCC3=O)cc2)n1	19.9	6.9%	?	?	6.3

High-throughput results deposited in PubChem by National Center for Advancing Translational Sciences (NCATS).
